# Unmarked numbers belong to inactive results. Records with an inconclusive call do not appear. Entries that show only a call come without a potency. The source made the active and inactive calls. Unless noted, calls follow the shape of the dose curve; as a rule, active = well fitted curve in the direction sought with a large enough effect in the repeat runs; inconclusive = weak or mixed curves; inactive = no such curve, though single readings can be large; an effect the other way counts as inactive or inconclusive.
# Columns and labels:
# [1] = A CellTox Green Cytotoxicity Assay to monitor cytotoxicity in HepG2 cells - 0 hour (AID 1224882); also: nearly all actives have a fitted effect of over 35% in size; also: potency is read from the fitted curve at half-maximal effect
# Outline: (§1)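 HepG2 cells were seeded together with the CellTox Green dye at 600 cells/well, left 5 h at 37 C/5% CO2, then given compounds in DMSO. Fluorescence from dye bound to dead-cell DNA was read repeatedly over 40 h of treatment at 37 C.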
# [2] = A CellTox Green Cytotoxicity Assay to monitor cytotoxicity in HEK293 cells - 8 hour (AID 1224884); also: nearly all actives have a fitted effect of over 35% in size; also: potency is read from the fitted curve at half-maximal effect
# Outline: (§2)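 HEK293 cells premixed with CellTox Green dye were seeded at 600 cells/well and left 5 h at 37 C/5% CO2 before pin transfer of 23 nL compound in DMSO. Fluorescence from dye bound to dead-cell DNA was read during 40 h treatment.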
# [3] = qHTS RealTime-Glo MT Cell Viability Assay in HEK293 cells - 24 hour (AID 1224886); also: top concentration of the series differs between compounds; nearly all actives have a fitted effect of over 50% in size
# Outline: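 Homogeneous bioluminescent viability format in HEK293 cells (600 cells/well). Following 5 h at 37 C/5% CO2, 23 nL compound was pintooled; the signal was measured repeatedly during 40 h incubation.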
# [4] = qHTS RealTime-Glo MT Cell Viability Assay in HEK293 cells - 8 hour (AID 1224887); also: nearly all actives have a fitted effect of over 50% in size; also: potency is read from the fitted curve at half-maximal effect; as to activity change, negative = cytotoxicity: top concentration of the series differs between compounds
# Outline: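 HEK293 cells mixed with RealTime-Glo reagents (NanoLuc plus cell-permeant prosubstrate) at 600 cells/well, preincubated 5 h at 37 C/5% CO2, then given 23 nL compound in DMSO. Nonlytic luminescence from viable cells was read at 0, 8, 16, 24, 32 and 40 h.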
# [5] = A CellTox Green Cytotoxicity Assay to monitor cytotoxicity in HEK293 cells - 16 hour (AID 1224888); also: nearly all actives have a fitted effect of over 35% in size; also: potency is read from the fitted curve at half-maximal effect
# Outline: as §2
# [6] = qHTS RealTime-Glo MT Cell Viability Assay in HepG2 cells - 0 hour (AID 1224889); also: nearly all actives have a fitted effect of over 50% in size; also: potency is read from the fitted curve at half-maximal effect
# Outline: (§3)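 Cell number in HepG2 cultures estimated from NanoLuc luminescence generated by metabolic reduction of a prosubstrate by living cells. The homogeneous, nonlytic format allowed repeated reads at 0, 8, 16, 24, 32 and 40 h of compound exposure.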
# [7] = A CellTox Green Cytotoxicity Assay to monitor cytotoxicity in HepG2 cells - 8 hour (AID 1224890); also: nearly all actives have a fitted effect of over 45% in size; also: potency is read from the fitted curve at half-maximal effect
# Outline: as §1
# [8] = qHTS assay to identify small molecule antagonists of the estrogen receptor alpha (ER-alpha) signaling pathway using the BG1 cell line in the presence of 0.1 nM 17-beta-estradiol - cell viability counter screen (AID 1259241); also: nearly all actives have a fitted effect of over 40% in size
# Outline: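 The cell line endogenously expresses full-length ER-alpha and carries four EREs driving luciferase. Cells are cultured 5 days hormone-free, treated 22 hr with compounds and 0.1 nM estradiol, then viability is read by fluorescence.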
# [9] = qHTS assay to identify small molecule antagonists of the androgen receptor (AR) signaling pathway using the MDA cell line in the presence of 0.5 nM R1881 - cell viability counter screen (AID 1259242); also: nearly all actives have a fitted effect of over 45% in size
# Outline: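 MDA-kb2 cells (human breast carcinoma, stably carrying MMTV-luciferase reporter) were exposed to compounds with 0.5 nM R1881 (final) for 16 hr at 37C, 0% CO2; viability then read as live-cell protease fluorescence (CellTiter-Fluor, 30 min) in the same wells.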
# [10] = molecular target: Estrogen receptor (Homo sapiens) (UniProt P03372); test: qHTS assay to identify small molecule antagonists of the estrogen receptor alpha (ER-alpha) signaling pathway using the BG1 cell line in the presence of 0.1 nM 17-beta-estradiol (AID 1259244); also: nearly all actives have a fitted effect of over 50% in size
# Chain of Estrogen receptor (Homo sapiens) (P03372 whole entry, looked up): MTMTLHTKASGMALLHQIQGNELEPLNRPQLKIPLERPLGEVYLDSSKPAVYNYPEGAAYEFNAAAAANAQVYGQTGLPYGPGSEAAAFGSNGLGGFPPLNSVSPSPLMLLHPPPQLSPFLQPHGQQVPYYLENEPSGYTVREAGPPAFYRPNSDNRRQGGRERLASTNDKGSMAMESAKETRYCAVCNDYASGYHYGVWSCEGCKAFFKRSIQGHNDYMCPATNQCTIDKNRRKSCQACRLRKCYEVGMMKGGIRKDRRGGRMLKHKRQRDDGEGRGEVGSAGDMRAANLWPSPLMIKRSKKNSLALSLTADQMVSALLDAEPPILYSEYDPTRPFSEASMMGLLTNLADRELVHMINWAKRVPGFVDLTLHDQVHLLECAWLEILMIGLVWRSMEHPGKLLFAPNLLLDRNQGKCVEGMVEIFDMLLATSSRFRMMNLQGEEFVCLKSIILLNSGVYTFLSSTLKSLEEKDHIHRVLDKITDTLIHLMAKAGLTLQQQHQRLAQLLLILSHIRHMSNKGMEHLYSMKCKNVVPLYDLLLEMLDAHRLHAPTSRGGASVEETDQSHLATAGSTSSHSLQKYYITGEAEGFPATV
# Outline: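 VM7Luc4E2 cells (endogenous full-length ER-alpha, stable 4xERE-luciferase) were grown 5 days in phenol red-free medium with charcoal-stripped FBS, then exposed 22 h at 37C to compounds plus 0.1 nM (final) 17beta-estradiol; ONE-Glo luminescence read-out.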
# [11] = qHTS assay to identify small molecule phospholipidosis (PLD) inducers (AID 1259344; active = well fitted curve in the direction sought with a large enough effect; an effect the other way counts as inactive or inconclusive)
# Outline: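 HepG2 cells grown on collagen I take up LipidTOX Red while exposed to compound for 24 h; after fixation they are imaged at 20x and pit metrics are extracted.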
# [12] = qHTS assay to identify small molecule HDAC inhibitors (AID 1259364); also: nearly all actives have a fitted effect of over 45% in size; also: potency is read from the fitted curve at half-maximal effect; as to activity change, negative = inhibition: top concentration of the series differs between compounds
# Outline: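 Wild-type HCT-116 cells were plated overnight, exposed to compounds for 2 h at 37 °C, then given HDAC-Glo class I/II luminogenic reagent for 30 min at room temperature before luminescence was read.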
# [13] = qHTS assay to identify small molecule HDAC inhibitors - cell viability counter screen (AID 1259365)
# Outline: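 Viability readout: CellTiter-Glo luminescence. Wild-type HCT-116 cells, 2hr compound treatment following overnight attachment at 37 C.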
# [14] = qHTS assay to identify small molecule agonists of the sonic hedgehog signaling (Shh) pathway - cell viability counter screen (AID 1259366); also: nearly all actives have a fitted effect of over 50% in size
# Outline: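 Viability measured fluorometrically (CellTiter-Fluor, 1hr, 37C) in 3T3 Gli1-Luc reporter cells after 23hr compound exposure within a 24hr incubation at 37C/5% CO2.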
# [15] = qHTS assay to identify small molecule antagonists of the sonic hedgehog signaling (Shh) pathway - cell viability counter screen (AID 1259367); also: nearly all actives have a fitted effect of over 55% in size; also: potency is read from the fitted curve at half-maximal effect
# Outline: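 After a 4 hr settling period, 3T3 Gli1-Luc cells were treated with DMSO-dissolved chemicals and conditioned medium, kept 24 hr at 37C in 5% CO2, and assayed for viability by CellTiter-Fluor fluorescence following 1 hr reagent incubation.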
# [16] = qHTS assay to identify small molecule agonists of the sonic hedgehog signaling (Shh) pathway (AID 1259368; calls by dose curve; also: series mostly up to about 92 µM; nearly all actives have a fitted effect of over 15% in size)
# Outline: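 NIH/3T3-derived 3T3Gli1-Luc cells carrying a stably integrated Gli1 response element–firefly luciferase reporter were plated, left 4 hr at 37 C, then given compounds in DMSO for 24 hr. Luminescence was read 30 min after adding luciferase reagent.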
# [17] = qHTS assay to identify small molecule antagonists of the sonic hedgehog signaling (Shh) pathway (AID 1259369; calls by dose curve; also: nearly all actives have a fitted effect of over 45% in size; also: potency is read from the fitted curve at half-maximal effect)
# Outline: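 NIH/3T3-derived 3T3Gli1-Luc cells with stably integrated Gli1-Luc reporter were preincubated 4hr at 37 C, then given compounds in DMSO plus Shh conditioned medium and incubated 24hr. Firefly luciferase luminescence read after 30min reagent at room temperature.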
# [18] = A CellTox Green Cytotoxicity Assay to monitor cytotoxicity in HepG2 cells - 32 hour (AID 1224883); also: nearly all actives have a fitted effect of over 50% in size
# Outline: as §1
# [19] = qHTS RealTime-Glo MT Cell Viability Assay in HepG2 cells - 16 hour (AID 1224885); also: nearly all actives have a fitted effect of over 50% in size
# Outline: as §3
# [20] = molecular target: Androgen receptor (Homo sapiens) (UniProt P10275); test: qHTS assay to identify small molecule antagonists of the androgen receptor (AR) signaling pathway using the MDA cell line in the presence of 0.5 nM R1881 (AID 1259243)
# Chain of Androgen receptor (Homo sapiens) (P10275 whole entry, looked up): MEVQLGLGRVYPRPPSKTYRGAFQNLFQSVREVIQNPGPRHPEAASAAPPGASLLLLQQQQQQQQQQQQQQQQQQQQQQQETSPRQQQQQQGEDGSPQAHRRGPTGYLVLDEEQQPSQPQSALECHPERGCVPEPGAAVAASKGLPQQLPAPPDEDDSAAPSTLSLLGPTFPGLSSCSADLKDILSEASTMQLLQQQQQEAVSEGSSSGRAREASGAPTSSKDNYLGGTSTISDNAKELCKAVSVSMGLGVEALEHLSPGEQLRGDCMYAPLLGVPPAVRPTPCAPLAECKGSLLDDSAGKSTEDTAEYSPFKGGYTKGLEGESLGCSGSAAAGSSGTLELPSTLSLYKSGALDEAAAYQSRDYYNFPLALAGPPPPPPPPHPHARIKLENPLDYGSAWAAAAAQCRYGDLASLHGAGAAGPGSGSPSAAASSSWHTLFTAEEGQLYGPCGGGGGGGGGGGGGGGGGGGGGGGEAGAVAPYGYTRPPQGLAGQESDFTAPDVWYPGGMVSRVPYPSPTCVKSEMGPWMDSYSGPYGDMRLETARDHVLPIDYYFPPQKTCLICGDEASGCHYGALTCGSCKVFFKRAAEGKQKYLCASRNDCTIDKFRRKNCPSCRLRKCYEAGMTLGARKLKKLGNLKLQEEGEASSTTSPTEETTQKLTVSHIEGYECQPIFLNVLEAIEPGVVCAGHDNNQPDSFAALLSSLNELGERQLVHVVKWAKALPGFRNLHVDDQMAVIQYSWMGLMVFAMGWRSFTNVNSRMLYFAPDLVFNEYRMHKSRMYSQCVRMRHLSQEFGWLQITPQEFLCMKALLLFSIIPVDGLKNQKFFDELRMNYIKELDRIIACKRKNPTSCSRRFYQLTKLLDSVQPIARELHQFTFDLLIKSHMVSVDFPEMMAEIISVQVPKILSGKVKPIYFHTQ
# Outline: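 MDA-kb2 human breast carcinoma cells carrying an MMTV-luciferase reporter (AR- and GR-responsive) were plated, rested 5 hr at 37C, dosed with compounds, then stimulated with 0.5 nM R1881 (final) for 16 hr; luminescence was read after ONE-Glo.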
smiles,measurement,setting,value
O=C(Nc1ccc(S(=O)(=O)N2CCOCC2)cc1)c1cc(Cl)ccc1NS(=O)(=O)c1ccc(Cl)s1,Potency,[1],21.3 µM (active)
same,Potency,[2],23.9 µM (active)
same,Potency,[3],inactive
same,Potency,[4],inactive
same,Potency,[5],23.9 µM (active)
same,Potency,[6],9.52 µM (active)
same,Potency,[7],26.8 µM (active)
same,Potency,[8],inactive
same,Potency,[9],inactive
same,Potency,[10],inactive
same,Potency,[11],inactive
same,Potency,[12],inactive
same,Potency,[13],inactive
same,Potency,[14],inactive
same,Potency,[15],inactive
same,outcome,[16],inactive
same,Potency,[17],26.6 µM (active)
CC1=CC[C@H](C(C)C)C=C1,Potency,[18],inactive
same,Potency,[19],inactive
same,Potency,[4],inactive
same,Potency,[5],inactive
same,Potency,[6],inactive
same,Potency,[8],inactive
same,Potency,[9],inactive
same,Potency,[10],inactive
same,Potency,[12],inactive
same,Potency,[13],inactive
same,Potency,[14],inactive
same,Potency,[15],inactive
same,outcome,[16],inactive
O[C@@H](COc1cccc2ncccc12)CN1CCN(C2c3ccccc3[C@@H]3[C@H](c4ccccc42)C3(F)F)CC1 (stereo not given in full),Potency,[1],inactive
same,Potency,[2],inactive
same,Potency,[5],inactive
same,Potency,[6],inactive
same,Potency,[8],inactive
same,Potency,[9],inactive
same,Potency,[20],13.3 µM (active)
same,Potency,[10],inactive
same,Potency,[12],inactive
same,Potency,[13],inactive
same,outcome,[16],inactive
same,Potency,[17],13.3 µM (active)
C/C=C/C(=O)CC,cytotoxicity,[1],0.505% [at 15.8 µM]
same,"activity change, negative = cytotoxic",[19],0.412% [at 15.8 µM]
same,"activity change, negative = cytotoxicity",[3],0.822% [at 15.8 µM]
same,"activity change, negative = cytotoxicity",[4],0.36% [at 15.8 µM]
same,activity change,[5],"0.377% [at 15.8 µM, stronger effect = higher value]"
same,"activity change, negative = cytotoxicity",[6],4.66% [at 15.8 µM]
same,cytotoxicity increase,[7],6.47% [at 15.8 µM]
same,"viability change, negative = cytotoxic",[9],-0.0358% [at 19 µM]
same,Potency,[10],inactive
same,"activity change, negative = inhibition",[12],-0.325% [at 19 µM]
same,"activity change, negative = cytotoxicity",[13],-0.534% [at 19 µM]
same,"viability change, negative = cytotoxic",[14],14.7% [at 19 µM]
same,activity change,[16],-3.94% [at 18.9 µM]
same,Potency,[17],5.9 µM (active)
c1ccc(C(O[C@H]2CCCN(CCc3ccc4c(c3)OCO4)C2)c2ccccc2)cc1,Potency,[1],inactive
same,Potency,[2],inactive
same,Potency,[4],inactive
same,Potency,[5],inactive
same,Potency,[6],inactive
same,Potency,[8],inactive
same,Potency,[9],inactive
same,Potency,[10],inactive
same,Potency,[12],inactive
same,Potency,[15],inactive
same,outcome,[16],inactive
same,Potency,[17],inactive
C[C@H](CCC(=O)O)[C@H]1CC[C@H]2[C@@H]3CC[C@@H]4C[C@H](O)CC[C@]4(C)[C@H]3C[C@H](O)[C@]12C,Potency,[1],inactive
same,Potency,[19],inactive
same,Potency,[3],inactive
same,Potency,[6],inactive
same,Potency,[7],inactive
same,Potency,[8],inactive
same,Potency,[9],inactive
same,Potency,[10],inactive
same,Potency,[11],inactive
same,Potency,[12],inactive
same,outcome,[16],inactive
CCOc1ccc(N)c([N+](=O)[O-])c1,Potency,[1],inactive
same,Potency,[2],inactive
same,Potency,[19],inactive
same,Potency,[6],inactive
same,Potency,[7],inactive
same,Potency,[8],inactive
same,Potency,[9],inactive
same,Potency,[10],inactive
same,Potency,[12],inactive
same,Potency,[13],inactive
same,Potency,[14],inactive
same,outcome,[16],inactive
same,Potency,[17],inactive
CN1C[C@H]2c3ccccc3Oc3ccc(Cl)cc3[C@@H]2C1,Potency,[1],inactive
same,Potency,[2],inactive
same,Potency,[3],inactive
same,Potency,[5],inactive
same,Potency,[7],inactive
same,Potency,[8],inactive
same,Potency,[9],inactive
same,Potency,[10],inactive
same,PLD induction,[11],1.39% [at 7.66 µM]
same,Potency,[12],inactive
same,outcome,[16],inactive
O=C(Nc1ccccc1)c1ccccc1O,Potency,[1],inactive
same,Potency,[2],inactive
same,Potency,[19],inactive
same,Potency,[6],inactive
same,Potency,[7],inactive
same,Potency,[8],inactive
same,Potency,[10],inactive
same,Potency,[12],8.63 µM (active)
same,Potency,[13],inactive
same,Potency,[15],61.1 µM (active)
same,outcome,[16],inactive
same,Potency,[17],54.5 µM (active)
CC[N+]1(CC)CCC(=C(c2ccccc2)c2ccccc2)C1C (stereo not given),Potency,[1],inactive
same,Potency,[2],inactive
same,Potency,[19],inactive
same,Potency,[6],inactive
same,Potency,[7],inactive
same,Potency,[8],inactive
same,Potency,[9],inactive
same,Potency,[11],inactive
same,Potency,[12],inactive
same,Potency,[14],inactive
same,Potency,[15],inactive
same,outcome,[16],inactive
CCCCCCCCCCCCN1CCCCCC1=O,Potency,[2],inactive
same,Potency,[19],inactive
same,Potency,[5],inactive
same,Potency,[6],inactive
same,Potency,[8],inactive
same,Potency,[9],inactive
same,Potency,[12],inactive
same,Potency,[13],inactive
same,Potency,[14],inactive
same,outcome,[16],inactive
O=C(Cl)c1cc(C(=O)Cl)cc(C(=O)Cl)c1,Potency,[1],inactive
same,Potency,[2],inactive
same,Potency,[4],49 µM (active)
same,Potency,[6],inactive
same,Potency,[8],inactive
same,Potency,[9],inactive
same,Potency,[10],inactive
same,Potency,[12],inactive
same,Potency,[13],inactive
same,Potency,[15],inactive
same,outcome,[16],inactive
same,Potency,[17],inactive
C/C=C/C=C/CO,Potency,[1],inactive
same,Potency,[2],inactive
same,Potency,[4],inactive
same,Potency,[5],inactive
same,Potency,[6],inactive
same,Potency,[7],inactive
same,Potency,[8],inactive
same,Potency,[9],inactive
same,Potency,[12],inactive
same,Potency,[13],inactive
same,Potency,[14],inactive
same,Potency,[15],inactive
same,outcome,[16],inactive
CC1OC(=O)C(C)OC1=O (stereo not given),Potency,[1],inactive
same,Potency,[19],inactive
same,Potency,[3],inactive
same,Potency,[5],inactive
same,Potency,[6],inactive
same,Potency,[7],inactive
same,Potency,[9],inactive
same,Potency,[10],inactive
same,Potency,[12],inactive
same,Potency,[13],inactive
same,Potency,[14],inactive
same,Potency,[15],inactive
same,outcome,[16],inactive
same,Potency,[17],inactive
CCCCc1ncc(/C=C(\Cc2cccs2)C(=O)O)n1Cc1ccc(C(=O)O)cc1,Potency,[1],inactive
same,Potency,[2],inactive
same,Potency,[19],inactive
same,Potency,[5],inactive
same,Potency,[6],inactive
same,Potency,[8],inactive
same,Potency,[9],inactive
same,Potency,[11],inactive
same,Potency,[12],inactive
same,Potency,[13],inactive
same,Potency,[14],inactive
same,Potency,[15],inactive
same,outcome,[16],inactive
same,Potency,[17],inactive

# Source: PubChem BioAssay (Tox21)
